Molecules are shown by their SMILES. About 79,000 compounds went through this panel and 15% of them were active in at least one assay; those are over-represented in the sample as a whole. Unmarked numbers belong to inactive results. Cut-off read from the data, not from the text of the source: active = growth inhibition above about 70%; inactive = the rest.

One assay can be described thus: NCI Yeast Anticancer Drug Screen. Data for the rad50 strain (AID 155).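 Note: 0% = growth of vehicle-only cultures of the same strain.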 The conditions noted are these: S. cerevisiae rad50 strain growth inhibition; at 50.0 µM; active compounds read high. The procedure, abridged: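 Genetically altered yeast (DNA repair pathway); compound treatment; growth inhibition vs vehicle ctrl.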
Take `CCOc1ccc(NC(=O)C(=O)CC(=O)C2=C(C)Nc3ccccc3S2)cc1`: the growth inhibition was 27.6%.
In the case of `CC(C)[C@@H](C)[C@@]1(C)C[C@@H]1[C@@H](C)[C@H]1CC[C@@H]([C@@H]2CC=C3C[C@@H](O)CC[C@]3(C)C2=O)[C@]1(C)CCO`, the growth inhibition was 13.9%.
Same read-out and setting: then `COc1cc(C(=O)CCCC(=O)O)cc(OC)c1OC`, with -9.15%; and `CCC(C)(O)CCc1ccccc1` (stereo not given), with -17.5%.
As to `Cc1cc(Cl)c(Cl)cc1NC(=O)c1c(Br)c(Br)c(Br)c(Br)c1C(=O)O`, the growth inhibition was 0.7%.
For `CC1CC=CCC1COB(OCC1CC=CCC1C)OCC1CC=CCC1C` (stereo not given), the growth inhibition is 22.8%.
The same measure, in the same setting: the value for `COc1cc(C=O)c(-c2c(C=O)ccc3c2OCO3)c(OC)c1OC` was 24.4%.
The same measure, in the same setting: the value for `CC(C)C1C(=O)CCCC1=O` was -10.5%; that for `O=C(O)C[C@H]1CCCCC12CCOC2=O` (stereo not given in full) was 10.8%; that for `O=C1NC(C(=O)O)CC1O` (stereo not given) was 4.1%.
For `O=C1NCC2Cc3ccccc3C(c3ccccc3)=C12` (stereo not given), the growth inhibition is -1.6%.
With `CCCCNc1cccc2ccccc12`, the growth inhibition was 50.2%.
The same measure, in the same setting: the value for `O=C1NC(N2CCCC(CO)C2)=N/C1=C\c1cccs1` (stereo not given) was 8.1%.
On to `COc1ccc2c(c1)[n+]([O-])c(/C(C)=N/NC(N)=S)c(C)[n+]2[O-]`, for which the growth inhibition was 65.6%.
Same read-out and setting: then `C[C@@H](O)c1nc(C(N)=O)cs1`, with 6.15%; and `CCOC(=O)C1SCCC1(C)O` (stereo not given), with 18.9%.
Same read-out and setting: the value for `COc1ccc(C)cc1NS(=O)(=O)c1ccccc1` was -7.45%; that for `O=C1CC[C@@H](C(=O)Nc2cccc3ccccc23)N1` was -7.15%; that for `O=C1C(c2ccccc2)=C(c2ccccc2)C(c2ccc(Cc3ccc(C4=C(c5ccccc5)C(=O)C(c5ccccc5)=C4c4ccccc4)cc3)cc2)=C1c1ccccc1` was 20.1%.
For the compound `O=C(Nc1ccccc1)NC1CCCC1`, the growth inhibition was 4.65%.
As for `CCSC(SCC)C(SCC)C(OC(=O)c1ccccc1)C(OC(=O)c1ccccc1)C(COC(=O)c1ccccc1)OC(=O)c1ccccc1` (stereo not given), the growth inhibition is 9.3%.
Regarding `CCCCC1(C(=O)NC(=Nc2ccccc2)Nc2ccccc2)CCOC1=O` (stereo not given), the growth inhibition is 4.3%.
Same read-out and setting: then `N#CCC(=O)N/N=C1\C(=O)N(c2ccc(Cl)cc2)C(=O)C(=O)C1c1nc2ccccc2o1` (stereo not given), with 22.4%; and `c1ccc(CCN2CCN=C2Cc2ccccc2)cc1`, with 13.8%.
Turning to `CN(Cc1ccccc1)C(=O)/C=C/c1ccccc1`, the growth inhibition is 9.8%.
Turning to `CCOC(=O)C1=C(c2ccccc2)OC(N)=C(C#N)C1c1ccccc1` (stereo not given), the growth inhibition was -16.9%.
With `[N-]=[N+]=CC(=O)c1cc(-c2ccccc2)nc2c(-c3ccccc3)cccc12`, the growth inhibition is 55.8%.
Still for that read-out and setting: the value for `NC(=O)N=P(c1ccccc1)(c1ccccc1)c1ccccc1` was -9.9%; that for `CCCc1ccccc1[N+](=O)[O-]` was 0.25%.
As for `O=[N+]([O-])c1ccc(N=Cc2ccccc2)cc1`, the growth inhibition was 1.95%.
On to `COC(=O)C1=C(C(=O)OC)C2CCCOC2=C(C)C1` (stereo not given), for which the growth inhibition was -1.35%.
For `CC(c1ccccc1)c1ccc2ccccc2c1C(=O)O` (stereo not given), the growth inhibition was 39.8%.
For the compound `Cc1nn(-c2nc(-c3ccccc3)cs2)c(C)c1C`, the growth inhibition was -6.05%.
On the same count and under the same terms, then `Cc1nnc(N/N=C/c2ccccc2)n1/N=C\c1ccccc1`, with 8.05%; and `CCCCCCCCCCCCCCCCCC(N)=O`, with 5.2%; and `COc1ccc(C)cc1Sc1ccc(C)cc1[N+](=O)[O-]`, with -6.2%.
On to `Oc1ccc(C=Nc2ccccc2)c(O)c1O`, for which the growth inhibition was -12.7%.
As for `COc1ccc(CC(O)CN2CCC(CCN)CC2)cc1` (stereo not given), the growth inhibition was -19.8%.
Take `CC(=O)/C(=C/c1ccc(F)cc1)C(=O)CCN(C)C`: the growth inhibition was 8.15%.
For `CCOC(=O)CC(=O)c1cc(OC)c(OC)c(OC)c1`, the growth inhibition is 7.05%.

A short description of another assay: NCI Yeast Anticancer Drug Screen. Data for the mec2-1 strain (AID 157). The note with it: S. cerevisiae mec2-1 strain, at 50.0 µM, active compounds read high. The procedure, abridged: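 Yeast mec2-1 mutant treated with compound. Readout: growth inhibition vs vehicle controls.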
`CCOc1ccc(NC(=O)C(=O)CC(=O)C2=C(C)Nc3ccccc3S2)cc1`: the growth inhibition is 14.8%.
As to `CC(C)[C@@H](C)[C@@]1(C)C[C@@H]1[C@@H](C)[C@H]1CC[C@@H]([C@@H]2CC=C3C[C@@H](O)CC[C@]3(C)C2=O)[C@]1(C)CCO`, the growth inhibition was 9.65%.
On to `COc1cc(C(=O)CCCC(=O)O)cc(OC)c1OC`, for which the growth inhibition was 3.4%.
On the same count and under the same terms, then `CCC(C)(O)CCc1ccccc1` (stereo not given), with -42.6%; and `Cc1cc(Cl)c(Cl)cc1NC(=O)c1c(Br)c(Br)c(Br)c(Br)c1C(=O)O`, with 11.4%.
In the case of `CC1CC=CCC1COB(OCC1CC=CCC1C)OCC1CC=CCC1C` (stereo not given), the growth inhibition is -21.5%.
`COc1cc(C=O)c(-c2c(C=O)ccc3c2OCO3)c(OC)c1OC`: the growth inhibition is -1.9%.
On to `CC(C)C1C(=O)CCCC1=O`, for which the growth inhibition is 9.6%.
Regarding `O=C(O)C[C@H]1CCCCC12CCOC2=O` (stereo not given in full), the growth inhibition is 6.7%.
In the case of `O=C1NC(C(=O)O)CC1O` (stereo not given), the growth inhibition is 23.9%.
Same read-out and setting: the value for `O=C1NCC2Cc3ccccc3C(c3ccccc3)=C12` (stereo not given) was -1.1%; that for `CCCCNc1cccc2ccccc12` was 23.1%; that for `O=C1NC(N2CCCC(CO)C2)=N/C1=C\c1cccs1` (stereo not given) was -6.8%.
For `COc1ccc2c(c1)[n+]([O-])c(/C(C)=N/NC(N)=S)c(C)[n+]2[O-]`, the growth inhibition was 12.2%.
As for `C[C@@H](O)c1nc(C(N)=O)cs1`, the growth inhibition is 14.2%.
On to `CCOC(=O)C1SCCC1(C)O` (stereo not given), for which the growth inhibition is 21.7%.
Take `COc1ccc(C)cc1NS(=O)(=O)c1ccccc1`: the growth inhibition was -33.4%.
Consider `O=C1CC[C@@H](C(=O)Nc2cccc3ccccc23)N1`, for which the growth inhibition is 8.45%.
As to `O=C1C(c2ccccc2)=C(c2ccccc2)C(c2ccc(Cc3ccc(C4=C(c5ccccc5)C(=O)C(c5ccccc5)=C4c4ccccc4)cc3)cc2)=C1c1ccccc1`, the growth inhibition is 32.4%.
In the case of `O=C(Nc1ccccc1)NC1CCCC1`, the growth inhibition is 7.85%.
Take `CCSC(SCC)C(SCC)C(OC(=O)c1ccccc1)C(OC(=O)c1ccccc1)C(COC(=O)c1ccccc1)OC(=O)c1ccccc1` (stereo not given): the growth inhibition is -2.35%.
Regarding `CCCCC1(C(=O)NC(=Nc2ccccc2)Nc2ccccc2)CCOC1=O` (stereo not given), the growth inhibition is 8.15%.
The same measure, in the same setting: the value for `N#CCC(=O)N/N=C1\C(=O)N(c2ccc(Cl)cc2)C(=O)C(=O)C1c1nc2ccccc2o1` (stereo not given) was -11.8%; that for `c1ccc(CCN2CCN=C2Cc2ccccc2)cc1` was 8%; that for `CN(Cc1ccccc1)C(=O)/C=C/c1ccccc1` was 22.1%.
Still for that read-out and setting: the value for `CCOC(=O)C1=C(c2ccccc2)OC(N)=C(C#N)C1c1ccccc1` (stereo not given) was -8.4%; that for `[N-]=[N+]=CC(=O)c1cc(-c2ccccc2)nc2c(-c3ccccc3)cccc12` was 18.8%.
The same measure, in the same setting: then `NC(=O)N=P(c1ccccc1)(c1ccccc1)c1ccccc1`, with 12.6%; and `CCCc1ccccc1[N+](=O)[O-]`, with -14.9%; and `O=[N+]([O-])c1ccc(N=Cc2ccccc2)cc1`, with -30.6%.
For `COC(=O)C1=C(C(=O)OC)C2CCCOC2=C(C)C1` (stereo not given), the growth inhibition is 12.1%.
As for `CC(c1ccccc1)c1ccc2ccccc2c1C(=O)O` (stereo not given), the growth inhibition is 43.2%.
`Cc1nn(-c2nc(-c3ccccc3)cs2)c(C)c1C`: the growth inhibition was -8.6%.
With `Cc1nnc(N/N=C/c2ccccc2)n1/N=C\c1ccccc1`, the growth inhibition was 17.1%.
Still for that read-out and setting: the value for `CCCCCCCCCCCCCCCCCC(N)=O` was -14.2%; that for `COc1ccc(C)cc1Sc1ccc(C)cc1[N+](=O)[O-]` was -6.7%; that for `Oc1ccc(C=Nc2ccccc2)c(O)c1O` was -24.4%.
Turning to `COc1ccc(CC(O)CN2CCC(CCN)CC2)cc1` (stereo not given), the growth inhibition is -7.45%.
In the case of `CC(=O)/C(=C/c1ccc(F)cc1)C(=O)CCN(C)C`, the growth inhibition is 16.6%.
Turning to `CCOC(=O)CC(=O)c1cc(OC)c(OC)c(OC)c1`, the growth inhibition was 16.8%.

The record behind these values is PubChem BioAssay (NCI).
